# ATG4B inhibitor = ATG4B (human) cysteine protease inhibition; Q9Y4P1; ATG4B cleavage of LC3-PLA2, NBD-HPC fluorescence, 1 h; inhibition, % at 8.33 µM; 340,000 tested, 0.51% active; in the data active means inhibition above about 40%
# Target sequence (Q9Y4P1 whole entry, looked up): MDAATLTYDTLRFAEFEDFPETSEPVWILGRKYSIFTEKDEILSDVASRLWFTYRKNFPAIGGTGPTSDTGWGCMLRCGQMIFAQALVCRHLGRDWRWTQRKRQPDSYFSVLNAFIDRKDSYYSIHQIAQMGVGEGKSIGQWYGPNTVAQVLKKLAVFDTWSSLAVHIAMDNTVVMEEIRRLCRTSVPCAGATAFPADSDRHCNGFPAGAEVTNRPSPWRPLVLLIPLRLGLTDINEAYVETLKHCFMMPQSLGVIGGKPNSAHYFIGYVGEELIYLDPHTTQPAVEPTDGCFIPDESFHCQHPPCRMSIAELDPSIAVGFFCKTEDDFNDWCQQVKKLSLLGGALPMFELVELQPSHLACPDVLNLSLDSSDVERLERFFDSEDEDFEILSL
# SUMO1 PPI mod = alters human SUMO1 binding to SIM partners; P63165; SUMO1 binding to a labelled peptide, TR-FRET, 1 h; inhibition, % at 20 µM; 360,000 tested, 0.33% active; AID 602429; in the data active means inhibition above about 37%
# Target sequence (P63165 whole entry, looked up): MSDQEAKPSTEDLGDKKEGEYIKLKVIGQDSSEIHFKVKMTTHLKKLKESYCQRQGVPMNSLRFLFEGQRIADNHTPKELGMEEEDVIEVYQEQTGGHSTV
# Neddylation inh = inhibitors of human cullin neddylation. TR-FRET cullin neddylation, biochemical. inhibition, % at 25 µM. 360,000 tested, 0.58% active; in the data active means inhibition above about 36%
# Rin1 Abl inh = inhibitors of human Rin1-Abl protein interaction; inhibition, % at 7.35 µM; 360,000 tested, 0.4% active; P00519+Q13671; TR-FRET Rin1/Abl binding, biochemical; AID 588664; in the data active means inhibition above about 5%, passing the limit was not always enough
# * marks the source's active call; other numbers are inactive results; nt = no result shown; ! = not active in a repeat. Only some compounds are listed: those with a hit (about 1.7% of all), similar ones and a draw of the others.
SMILES,ATG4B inhibitor,SUMO1 PPI mod,Neddylation inh,Rin1 Abl inh
CCCCNC(=O)C1(C)CCN1C(=O)c1cncc(Br)c1 (centres undefined),nt,-2,-2,-2
CO/N=C(/C(=O)N[C@@H]1C(=O)N2C(C(=O)O)=CCS[C@H]12)c1cnc(N)s1,nt,106*,17,6
O=C(COC(=O)c1cc(Cl)nc(Cl)c1)Nc1ccc(Cl)c(S(=O)(=O)N2CCOCC2)c1,3,22,-8,5
Cc1ccc(C(C)C)c(OCc2ccc(C(=O)N/N=C/c3ccc(O)cc3O)cc2)c1,-16,12,44*,0
CN1CCC(N2CCN(C3CN(Cc4ccc(F)cc4)S(=O)(=O)C3)CC2)CC1 (centres undefined),nt,10,-1,5
CN1CCN(c2ccccc2NC(=O)c2ccc(-c3ccc(Cl)c(Cl)c3)o2)CC1,-9,0,38*,-2
Cc1sc2nc3c4ccccc4c(NCc4ccco4)nn3c(=O)c2c1C,-3,75*,nt,-8
CCC(=O)N1Cc2ccccc2-c2ccccc2C1=O,41*,nt,nt,nt
CC(=O)c1cccc(OCC(=O)c2cc(C)n(-c3cc(C)on3)c2C)c1,-6,-1,0,5
O=C(O)c1cccc(-c2ccc(/C=C3/SC(=Nc4ccccc4)N(Cc4cccnc4)C3=O)o2)c1,0,82*,4,2
COC(=O)c1ccc2c(c1)C(=O)/C(=C/c1ccc(O)cc1)O2,-5,47*,6,-3
CCNC(=S)N(CCN(C)C)Cc1cc2cc3c(cc2[nH]c1=O)OCO3,-5,1,53*,0
O=C(O)c1ccc(-c2ccc(-c3ccccc3)cc2)s1,nt,-11,51*,-1
CC(NC(=O)c1ccccc1O)c1ccccc1 (centres undefined),12,-7,46*,-2
COc1ccc2c(c1)c(=O)oc1c(C)c(OC(C)C(=O)N[C@@H](Cc3c[nH]c4ccc(O)cc34)C(=O)O)ccc12 (some centres undefined),-13,27,47*,-2
O=c1c(-c2ccccc2)c(O)c2cccc3c2n1CCC3,9,1,45*,2
O=C1c2ccc3c4c(ccc(c24)C(=O)N1c1ccc(O)cc1)C(=O)N(c1ccc(O)cc1)C3=O,-6,88*,-29,3
Cc1cccc(NS(=O)(=O)Cc2ccccc2)n1,5,-2,nt,-2
COc1ccc(/C=C2\CCCC3C2=NN(C(=O)CSc2n[nH]c(N)n2)C3c2ccc(OC)cc2)cc1 (centres undefined),13,-7,46*,3
COC(=O)C(C)N(C(=O)c1ccc(Cl)cc1)c1c(C)cccc1C (centres undefined),1,2,-3,-1
Cc1nnc(SCC(=O)N2CCCC(C(=O)c3ccc(Cl)cc3)C2)o1 (centres undefined),-2,6,-3,-2
O=C1NC(C2CC3C=CC2C3)Nc2ccccc21 (centres undefined),nt,3,nt,-4
CCOC(=O)c1cc(-c2ccc(N3CCOCC3)cc2)nn1-c1ccccc1,-1,0,nt,1
C[C@@H]1CC=C[C@H]2[C@H]1C(=O)N(Cc1ccccc1)[C@H]2c1ccc(/C=C/c2ccccc2)cc1F,-12,-27,42*,6
Cn1c(=O)n(C)c2cc(/C=N/NC(=O)c3cc4cc(Br)ccc4o3)ccc21,-2,60*,nt,0
SMILES,ATG4B inhibitor,SUMO1 PPI mod,Neddylation inh,Rin1 Abl inh
Clc1cccc(Nc2nc(-c3ccncc3)nc3ccccc23)c1,-2,61*,-1,-3
CCCS(=O)(=O)NC(=O)C1(C)CCCN(C(=O)c2cc(-c3cccs3)oc2C)C1 (centres undefined),nt,1,5,4
COc1ccc(NC(=O)c2sc(=O)n(Cc3ccc(F)c(Cl)c3)c2C)cc1OC,nt,5,3,0
COc1ccc2sc(-c3ccc(SC)cc3)c(C#CCO)c2c1,2,-11,39*,1
O=C(c1ccccc1)c1ccc2nc(-c3ccco3)c(-c3ccco3)nc2c1,25,52*,-24,1
COc1ccc(C(=O)N2CCN(c3ccc(N4CCOCC4)nn3)CC2)cc1OC,-7,23,nt,1
O=C1CC(N2CCC(c3nc4ccccc4o3)CC2)C(=O)N1Cc1cccs1 (centres undefined),9,57*,5,2
COc1ccc(/C=N\NC(=O)c2ccc([N+](=O)[O-])c(C)c2)cc1COc1ccccc1C(N)=O,-2,54*,-28,-2
CC(C)OC(=O)/C(=C\c1cccnc1)NC(=O)c1ccccc1,2,1,-10,3
O=C(COC(=O)CCC(=O)c1ccc(F)cc1)Nc1ccc2[nH]c(=O)[nH]c2c1,-6,39*,4,0
Cc1cn([C@H]2C[C@H](O)[C@@H](/C=C/C(=O)NCCC(c3ccccc3)c3ccccc3)O2)c(=O)[nH]c1=O,nt,3,4,-2
Cc1cccc(N=C2NC(=O)/C(=C/c3cccn3C)S2)c1,12,-11,-11,-4
CCN1C(=O)c2cccc3c(S(=O)(=O)N(C(C)=O)c4ccc(OC(C)=O)cc4)ccc1c23,-7,-12,63*,-3
FC(F)(F)C1=Nc2cccc3cccc(c23)N1,12,117*,-8,1
Cc1ccc(S(=O)(=O)N2CCOCC2)cc1C(=O)Nc1ccc(-c2cn3ccsc3n2)cc1,-12,45*,7,-2
CCn1cc(/C=C(\NC(=O)c2ccccc2OC)C(=O)NCCN2CCOCC2)c2ccccc21,nt,-1,-4,-3
O=C(O)CN1CCNCCN(CC(=O)O)CCNCC1,-5,59*,5,2
OC[C@@H]1CN(Cc2ccccc2)C[C@H](n2ccc3c(N4CCCC4)ncnc32)O1,nt,-4,-3,-3
Cc1ccc(/C=C2/Sc3ccc(C(=O)NCc4ccccn4)cc3NC2=O)cc1,3,50*,nt,-2
Cc1ccc(-c2nn(-c3ccc(F)cc3)cc2C(=O)NCCCN2CCCC2=O)cc1,-9,3,8,1
Cn1cc(-c2cccc(C(F)(F)F)c2)cc(C#N)c1=O,3,-10,36,2
COC(=O)C1=C(C)NC(C)=C(C(=O)OC)C1C(=O)OCC(=O)N1c2ccccc2CC1C (centres undefined),-4,3,46*!,4
COCCNC(=O)C1(C)CCCN(C(=O)c2ccccc2)C1 (centres undefined),nt,6,-4,-2
Cc1ccc(-c2cc(-c3ccc(C)o3)nc(N)c2C#N)cc1,1,-13,33,-1
CCN1/C(=C\c2ccc3cc(C)ccc3[n+]2CC)Sc2cc(C)c(C)cc21,8,-51,-248,-8

# Bioassay records as filed in PubChem.
